Assay results from PubChem BioAssay (Tox21).
Unmarked numbers belong to inactive results. Entries that show only a call come without a potency. Calls of active or inactive are those of the source. Unless noted, calls come from the whole dose curve; as a rule, active = well fitted curve in the direction sought with a large enough effect in the repeat runs; inconclusive = weak or mixed curves; inactive = no such curve, though single readings can be large; an effect the other way counts as inactive or inconclusive.

Columns and labels:
[1] = qHTS assay to test for compound auto fluorescence at 535 nm (green) in HEK293 cells (AID 720680)
[2] = qHTS assay to test for compound auto fluorescence at 460 nm (blue) in HEK293 cell free culture (AID 720681)
Method in brief: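 Blue fluorescence (Ex 405/Em 460 nm, triamterene-equivalent) was read immediately after pin transfer of compound or DMSO into medium (DMEM, 10% FBS) without cells.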

[3] = qHTS assay to test for compound auto fluorescence at 590 nm (red) in HEK293 cell free culture (AID 720683)
Method in brief: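 Red-channel autofluorescence of compounds in culture medium (DMEM, 10% FBS), no cells, measured at 540/590 nm. Rose Bengal sodium is the reference fluorophore for equivalence.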

[4] = qHTS assay to test for compound auto fluorescence at 590 nm (red) in HepG2 cell free culture (AID 720684)
Method in brief: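 Steps: dispense MEM/10% FBS medium, no cells; pin compound or DMSO vehicle; read red channel, Ex/Em 540/590 nm. Output given as Rose Bengal sodium equivalents.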

[5] = qHTS assay to test for compound auto fluorescence at 460 nm (blue) in HepG2 cell free culture (AID 720685)
Method in brief: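 Compound (23 nL) or DMSO pinned into cell-free MEM with 10% FBS; blue fluorescence read at 405/460 nm excitation/emission, expressed as auto-fluorescence equivalency to triamterene.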

[6] = qHTS assay to test for compound auto fluorescence at 535 nm (green) in HepG2 cell free culture (AID 720686)
[7] = qHTS assay to test for compound auto fluorescence at 460 nm (blue) in HepG2 cells (AID 720687)
Method in brief: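 Blue-channel autofluorescence (Ex/Em 405/460 nm, triamterene-equivalent) was measured after 1 hr compound exposure at 37 C, 5% CO2. Cells were HepG2, plated overnight at 37 C in MEM plus 10% FBS.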

[8] = qHTS assay for identifying genotoxic compounds that show differential cytotoxicity against isogenic chicken DT40 cell lines with known DNA damage response pathways - wild type cell line (AID 743012); note: nearly all actives have a fitted effect of over 60% in size; note: potency is the fitted concentration of half-maximal effect
Method in brief: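 Quantitative HTS on parental DT40 cells: 40 h compound treatment at 37 C/5% CO2, with viability then determined by CellTiter-Glo luminescence. Values serve as the DNA repair-proficient reference for differential cytotoxicity.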

[9] = qHTS assay for identifying genotoxic compounds that show differential cytotoxicity against isogenic chicken DT40 cell lines with known DNA damage response pathways - Rev3 mutant cell line (AID 743014); note: nearly all actives have a fitted effect of over 55% in size; note: potency is the fitted concentration of half-maximal effect
[10] = qHTS assay for identifying genotoxic compounds that show differential cytotoxicity against isogenic chicken DT40 cell lines with known DNA damage response pathways - Rad54/Ku70 mutant cell line (AID 743015); note: nearly all actives have a fitted effect of over 60% in size; note: potency is the fitted concentration of half-maximal effect
[11] = qHTS assay to identify small molecule antagonists of the androgen receptor (AR) signaling pathway using the MDA cell line - cell viability counter screen (AID 743041; note: nearly all actives have a fitted effect of over 45% in size; note: potency is the fitted concentration of half-maximal effect)
Method in brief: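 Cells were plated at 3,000 per well and left 5 h. Compounds in DMSO were then pinned in, followed by R1881. After 16 h at 37C, CellTiter-Fluor fluorescence gave viability.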

[12] = target: Glucocorticoid receptor (Homo sapiens) (UniProt P04150); assay: qHTS assay to identify small molecule agonists of the glucocorticoid receptor (GR) signaling pathway (AID 720691; active = well fitted activation curve with a large enough effect in the signal ratio in the repeat runs, not every such curve was filed as active; inconclusive = weak or mixed curves, or effect the other way; inactive = no such curve, though single readings can be large or run the other way; the % refers to the signal ratio; note: potency is the fitted concentration of half-maximal effect)
Method in brief: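 Beta-lactamase reporter activity, read as fluorescence intensity, was measured in GR-bla HeLa cells exposed to compounds for 18 h at 37 C and then loaded with LiveBLAzer B/G FRET substrate for 2 h at room temperature.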

[13] = target: Glucocorticoid receptor (Homo sapiens) (UniProt P04150); assay: qHTS assay to identify small molecule antagonists of the glucocorticoid receptor (GR) signaling pathway (AID 720692; active = well fitted inhibition curve with a large enough effect in the signal ratio in the repeat runs, not every such curve was filed as active; inconclusive = weak or mixed curves, or effect the other way; inactive = no such curve, though single readings can be large or run the other way; the % refers to the signal ratio)
Method in brief: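 Fluorescence from cleaved LiveBLAzer B/G FRET substrate reports GRE-driven beta-lactamase in HeLa cells; compounds are tested against 5 nM dexamethasone (final) over 18 h at 37 C, substrate incubation 2 h at room temperature.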

[14] = qHTS assay to identify small molecule antagonists of the glucocorticoid receptor (GR) signaling pathway - cell viability counter screen (AID 720693); note: nearly all actives have a fitted effect of over 55% in size
[15] = qHTS assay to test for compound auto fluorescence at 535 nm (green) in HEK293 cell free culture (AID 720682)
Method in brief: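 Using fluorescein as calibrant, autofluorescence was quantified at 485/535 nm in cell-free DMEM containing 10% FBS after pintool addition of compound or vehicle.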

[16] = qHTS assay to identify small molecule antagonists of the androgen receptor (AR) signaling pathway - cell viability counter screen (AID 743033; note: nearly all actives have a fitted effect of over 45% in size)
[17] = target: Androgen receptor (Homo sapiens) (UniProt P10275); assay: qHTS assay to identify small molecule antagonists of the androgen receptor (AR) signaling pathway (AID 743035; active = well fitted inhibition curve with a large enough effect in the signal ratio in the repeat runs, not every such curve was filed as active; inconclusive = weak or mixed curves, or effect the other way; inactive = no such curve, though single readings can be large or run the other way; the % refers to the signal ratio)
Method in brief: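 Cell line: GeneBLAzer AR-UAS-bla GripTite (HEK293). Stimulus: R1881 added after compound. Exposure: 16 h, 37C, 5% CO2. Readout: LiveBLAzer B/G FRET fluorescence after 2 h at room temperature.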

[18] = target: Androgen receptor (Homo sapiens) (UniProt P10275); assay: qHTS assay to identify small molecule agonists of the androgen receptor (AR) signaling pathway (AID 743036; active = well fitted activation curve with a large enough effect in the signal ratio in the repeat runs, with a control signal flat, not every such curve was filed as active; inconclusive = weak or mixed curves, or effect the other way; inactive = no such curve, though single readings can be large or run the other way; the % refers to the signal ratio)
Method in brief: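 In this Tox21 qHTS, 2,000 HEK293 AR-bla cells per well were incubated with compounds for 16 h at 37C and 5% CO2. Fluorescence intensity was recorded 2 h after adding LiveBLAzer B/G FRET substrate at room temperature.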

[19] = target: Androgen receptor (Homo sapiens) (UniProt P10275); assay: qHTS assay to identify small molecule agonists of the androgen receptor (AR) signaling pathway using the MDA cell line (AID 743040; note: nearly all actives have a fitted effect of over 20% in size)
Method in brief: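 Cells plated, 5 h at 37C/0% CO2; compound or DMSO pinned; 16 h at 37C; ONE-Glo added; luminescence measured after 30 min at room temperature. Reporter line: MDA-kb2 with MMTV-luciferase responsive to AR and GR.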

[20] = target: Androgen receptor (Homo sapiens) (UniProt P10275); assay: qHTS assay to identify small molecule antagonists of the androgen receptor (AR) signaling pathway using the MDA cell line (AID 743042; note: nearly all actives have a fitted effect of over 55% in size)
Method in brief: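 Antagonist mode: compounds plus R1881 agonist added to MDA-kb2 AR-luc cells, incubated 16 h at 37C. Luciferase reporter luminescence quantified, with multiplexed CellTiter-Fluor readout for cell viability.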

Sequence of Androgen receptor (Homo sapiens) (P10275 whole entry, looked up): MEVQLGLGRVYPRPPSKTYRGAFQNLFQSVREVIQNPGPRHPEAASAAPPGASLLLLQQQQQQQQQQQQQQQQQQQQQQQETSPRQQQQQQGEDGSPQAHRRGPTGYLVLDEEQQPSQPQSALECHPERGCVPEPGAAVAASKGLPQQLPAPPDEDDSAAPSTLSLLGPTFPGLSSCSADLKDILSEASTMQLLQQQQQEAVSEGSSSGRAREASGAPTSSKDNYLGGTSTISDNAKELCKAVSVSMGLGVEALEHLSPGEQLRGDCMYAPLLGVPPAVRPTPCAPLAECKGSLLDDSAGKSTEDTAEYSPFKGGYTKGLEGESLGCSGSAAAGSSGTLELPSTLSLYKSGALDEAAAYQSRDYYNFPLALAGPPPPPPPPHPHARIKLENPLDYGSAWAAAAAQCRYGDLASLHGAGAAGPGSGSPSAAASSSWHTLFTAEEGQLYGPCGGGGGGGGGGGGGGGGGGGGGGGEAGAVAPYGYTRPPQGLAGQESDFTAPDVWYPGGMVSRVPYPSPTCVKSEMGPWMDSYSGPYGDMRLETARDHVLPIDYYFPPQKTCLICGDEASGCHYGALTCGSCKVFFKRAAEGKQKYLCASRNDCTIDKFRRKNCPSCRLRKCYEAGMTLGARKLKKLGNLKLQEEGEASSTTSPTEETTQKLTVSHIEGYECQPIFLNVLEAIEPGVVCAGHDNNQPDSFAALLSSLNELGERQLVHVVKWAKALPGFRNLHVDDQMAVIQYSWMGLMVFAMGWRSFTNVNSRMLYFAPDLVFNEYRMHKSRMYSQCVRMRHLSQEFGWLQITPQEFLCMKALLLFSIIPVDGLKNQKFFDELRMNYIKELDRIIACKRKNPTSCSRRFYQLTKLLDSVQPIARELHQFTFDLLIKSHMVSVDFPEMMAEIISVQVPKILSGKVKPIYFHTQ
Sequence of Glucocorticoid receptor (Homo sapiens) (P04150 whole entry, looked up): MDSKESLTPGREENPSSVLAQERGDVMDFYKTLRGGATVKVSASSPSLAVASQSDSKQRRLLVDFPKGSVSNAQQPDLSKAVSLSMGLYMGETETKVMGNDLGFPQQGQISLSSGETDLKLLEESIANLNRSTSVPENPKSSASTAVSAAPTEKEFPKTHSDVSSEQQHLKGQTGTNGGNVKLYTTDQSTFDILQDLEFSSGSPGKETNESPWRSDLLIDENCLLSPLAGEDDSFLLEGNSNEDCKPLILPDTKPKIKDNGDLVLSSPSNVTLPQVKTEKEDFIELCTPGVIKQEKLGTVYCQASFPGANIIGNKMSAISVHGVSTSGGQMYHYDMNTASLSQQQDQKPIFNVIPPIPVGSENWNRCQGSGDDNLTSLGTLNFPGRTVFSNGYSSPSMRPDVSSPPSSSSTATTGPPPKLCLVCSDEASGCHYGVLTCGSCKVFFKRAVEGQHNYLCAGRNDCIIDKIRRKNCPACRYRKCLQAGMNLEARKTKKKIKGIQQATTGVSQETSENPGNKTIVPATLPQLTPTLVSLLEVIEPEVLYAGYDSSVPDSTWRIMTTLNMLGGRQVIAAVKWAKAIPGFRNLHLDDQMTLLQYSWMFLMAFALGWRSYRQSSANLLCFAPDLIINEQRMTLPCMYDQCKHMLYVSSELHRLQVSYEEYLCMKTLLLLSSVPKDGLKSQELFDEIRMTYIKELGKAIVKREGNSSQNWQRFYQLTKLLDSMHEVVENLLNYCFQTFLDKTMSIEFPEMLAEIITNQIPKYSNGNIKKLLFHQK

## CCOC(=O)COc1ccc2c(c1)CC(NCC(O)c1cccc(Cl)c1)CC2 (stereo not given)
[1]
  outcome: inactive
[2]
  outcome: inactive
[3]
  outcome: inactive
[4]
  outcome: inactive
[5]
  outcome: inactive
[6]
  outcome: inactive
[7]
  outcome: inactive
[8]
  Potency: 54.9 µM (active)
[9]
  Potency: 54.9 µM (active)
[10]
  Potency: 54.9 µM (active)
[11]
  Potency: inactive

## O=C1CCCCC1C1CCCCC1 (stereo not given)
[1]
  outcome: inactive
[2]
  outcome: inactive
[4]
  outcome: inactive
[5]
  outcome: inactive
[6]
  outcome: inactive
[7]
  outcome: inactive
[12]
  Potency: inactive
[13]
  Potency: inactive
[14]
  outcome: inactive
[8]
  Potency: inactive
[9]
  Potency: inactive
[11]
  Potency: inactive

## CCCCCCCCCC/C=C/C#N
[1]
  outcome: inactive
[15]
  outcome: inactive
[4]
  outcome: inactive
[5]
  outcome: inactive
[6]
  outcome: inactive
[7]
  outcome: inactive
[14]
  outcome: inactive
[10]
  Potency: inactive
[16]
  outcome: inactive
[11]
  Potency: inactive

## O=C1CCN(c2ccccc2)N1
[1]
  outcome: inactive
[2]
  outcome: inactive
[3]
  outcome: inactive
[4]
  outcome: inactive
[5]
  outcome: inactive
[6]
  outcome: inactive
[7]
  outcome: inactive
[12]
  Potency: inactive
[13]
  Potency: inactive
[14]
  outcome: inactive
[9]
  Potency: 68.8 µM (active)
[17]
  Potency: inactive
[18]
  outcome: inactive
[19]
  Potency: inactive
[11]
  Potency: inactive
[20]
  outcome: inactive

## CCN(CC)C(=O)N(CC)CC
[1]
  outcome: inactive
[2]
  outcome: inactive
[3]
  outcome: inactive
[4]
  outcome: inactive
[5]
  outcome: inactive
[6]
  outcome: inactive
[12]
  Potency: inactive
[13]
  Potency: inactive
[14]
  outcome: inactive
[8]
  Potency: inactive
[16]
  outcome: inactive
[11]
  Potency: inactive

## OCCN(CCO)CCN(CCO)CCO
[1]
  outcome: inactive
[2]
  outcome: inactive
[3]
  outcome: inactive
[4]
  outcome: inactive
[5]
  outcome: inactive
[6]
  outcome: inactive
[7]
  outcome: inactive
[12]
  Potency: inactive
[13]
  Potency: inactive
[14]
  outcome: inactive
[10]
  Potency: inactive
[16]
  outcome: inactive
[17]
  Potency: inactive
[19]
  Potency: inactive
[20]
  outcome: inactive

## Cc1ccccc1C(=O)Nc1ccc(C(=O)N2CCCC(O)c3cc(Cl)ccc32)c(C)c1 (stereo not given)
[1]
  outcome: inactive
[2]
  outcome: inactive
[3]
  outcome: inactive
[4]
  outcome: inactive
[5]
  outcome: inactive
[6]
  outcome: inactive
[7]
  outcome: inactive
[14]
  outcome: inactive
[8]
  Potency: 26.6 µM (active)
[16]
  outcome: inactive
[11]
  Potency: inactive

## CCN[C@H]1CN(CCCOC)S(=O)(=O)c2sc(S(N)(=O)=O)cc21
[1]
  fluorescence, % of fluorescein: -0.0786% [at 18.6 µM]
[2]
  fluorescence, % of fluorescent control: 0.113% [at 18.6 µM]
[3]
  fluorescence, % of fluorescent control: -0.021% [at 18.6 µM]
[4]
  fluorescence, % of Rose Bengal: 0.0022% [at 18.6 µM]
[5]
  fluorescence, % of fluorescent control: -0.0073% [at 18.6 µM]
[6]
  fluorescence, % of fluorescein control: 0.0136% [at 18.6 µM]
[7]
  fluorescence, % of fluorescent control: -0.117% [at 18.6 µM]
[12]
  Potency: inactive
[14]
  outcome: inactive
[9]
  Potency: inactive
[10]
  Potency: inactive
[16]
  outcome: inactive
[11]
  Potency: inactive

## CCCCC(=O)O[C@]1(C(=O)CO)[C@H](C)C[C@H]2[C@@H]3CCC4=CC(=O)C=C[C@]4(C)[C@@]3(F)[C@@H](O)C[C@@]21C
[1]
  outcome: inactive
[2]
  outcome: inactive
[3]
  outcome: inactive
[4]
  outcome: inactive
[5]
  outcome: inactive
[6]
  outcome: inactive
[7]
  outcome: inactive
[12]
  Potency: 4.3 nM [inconclusive] (active)
[14]
  outcome: inactive
[8]
  Potency: 26.6 µM (active)
[11]
  Potency: inactive

## CN(C)Cc1ccccc1
[1]
  outcome: inactive
[2]
  outcome: inactive
[3]
  outcome: inactive
[4]
  outcome: inactive
[5]
  outcome: inactive
[6]
  outcome: inactive
[7]
  outcome: inactive
[12]
  Potency: inactive
[14]
  outcome: inactive
[8]
  Potency: inactive
[9]
  Potency: inactive
[10]
  Potency: inactive
[17]
  Potency: inactive
[18]
  outcome: inactive
[19]
  Potency: inactive
[20]
  outcome: inactive

## COc1cc(N)c(Cl)cc1C(=O)NC1CCN(Cc2ccccc2)CC1
[1]
  fluorescence, % of fluorescein: 0.0161% [at 18.6 µM]
[2]
  fluorescence, % of fluorescent control: -0.0892% [at 18.6 µM]
[3]
  fluorescence, % of fluorescent control: 0.0929% [at 18.6 µM]
[4]
  fluorescence, % of Rose Bengal: 0.723% [at 18.6 µM]
[5]
  fluorescence, % of fluorescent control: 2.92% [at 18.6 µM]
[6]
  fluorescence, % of fluorescein control: -0.0056% [at 18.6 µM]
[12]
  Potency: inactive
[13]
  Potency: inactive
[14]
  outcome: inactive
[11]
  Potency: inactive

## CC[C@H]1CC[C@H](NCc2cc3c(cc2OC)[C@H]2C[C@H]2C(=O)N3C)[C@H](c2ccccc2)N1
[1]
  outcome: inactive
[2]
  outcome: inactive
[3]
  outcome: inactive
[4]
  outcome: inactive
[5]
  outcome: inactive
[6]
  outcome: inactive
[7]
  outcome: inactive
[12]
  Potency: inactive
[14]
  outcome: inactive
[8]
  Potency: 6.86 µM (active)
[9]
  Potency: 4.86 µM (active)
[10]
  Potency: 4.86 µM (active)
[16]
  outcome: inactive
[11]
  Potency: 68.6 µM (active)

## C=C(C)C(=O)OCCOP(=O)(O)O
[1]
  outcome: inactive
[2]
  outcome: inactive
[3]
  outcome: inactive
[4]
  outcome: inactive
[5]
  outcome: inactive
[6]
  outcome: inactive
[7]
  outcome: inactive
[12]
  Potency: inactive
[13]
  Potency: inactive
[14]
  outcome: inactive
[9]
  Potency: inactive
[16]
  outcome: inactive
[11]
  Potency: inactive

## CCC(=O)Nc1ccc(O)cc1
[1]
  outcome: inactive
[2]
  outcome: inactive
[3]
  outcome: inactive
[4]
  outcome: inactive
[5]
  outcome: inactive
[6]
  outcome: inactive
[7]
  outcome: inactive
[12]
  Potency: inactive
[14]
  outcome: inactive
[8]
  Potency: inactive
[9]
  Potency: inactive
[10]
  Potency: inactive
[11]
  Potency: inactive

## CCCC1CCC(=O)O1 (stereo not given)
[1]
  outcome: inactive
[2]
  outcome: inactive
[3]
  outcome: inactive
[4]
  outcome: inactive
[5]
  outcome: inactive
[6]
  outcome: inactive
[7]
  outcome: inactive
[12]
  Potency: inactive
[14]
  outcome: inactive
[8]
  Potency: inactive
[9]
  Potency: inactive
[10]
  Potency: inactive
[11]
  Potency: inactive
